# In publication PMC7862700, “An all-to-all approach to the identification of sequence-specific readers for epigenetic DNA modifications on cytosine”:
# Legend:
# Assay in all cases: DAPPL (digital affinity profiling via proximity ligation, sequencing); 10 mM Tris-HCl pH 7.5, 50 mM NaCl, 1 mM DTT, 4% glycerol, room temperature, 30 min; GST-TFs on glutathione beads, 16-mer random dsDNA library, 0.1% formaldehyde crosslink after washing; high values mean tight binding
# FEV = biological target: T1, FEV (Homo sapiens, UniProt Q99581 1-238); settings: protein: recombinant; tags: N-terminal GST; dsDNA, one strand shown
# T1 sequence: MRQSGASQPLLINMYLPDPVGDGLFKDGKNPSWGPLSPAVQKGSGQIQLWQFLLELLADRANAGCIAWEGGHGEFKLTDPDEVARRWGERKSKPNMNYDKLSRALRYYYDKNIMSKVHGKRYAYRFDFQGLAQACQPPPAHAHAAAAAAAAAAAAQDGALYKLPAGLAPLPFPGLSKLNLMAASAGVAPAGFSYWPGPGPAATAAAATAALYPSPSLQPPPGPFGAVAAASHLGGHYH
# Summary of the method: (§1)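 After expression in yeast as GST fusions, human transcription factors were bound to glutathione beads, DNA-barcoded and mixed with a tag-only sample. The pools were incubated with 200 nmole of a 16-mer random double-stranded DNA library in Tris/NaCl/DTT/glycerol buffer (30 min, room temperature), washed and crosslinked with 0.1% formaldehyde. Proximity ligation with BsaI/T4 ligase ran for 1 h at 37 °C, before PCR amplification and sequencing on an Illumina NextSeq500. Binding signal is a hexamer's read frequency for a factor divided by its frequency for the tag-only sample.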
# ETV5 = ETV5 (Homo sapiens, UniProt P41161 1-510); settings: protein: recombinant; tags: N-terminal GST; dsDNA, one strand shown
# Summary of the method: as §1
# HSF1 = HSF1 (Homo sapiens, UniProt Q00613 1-529); settings: protein: recombinant; tags: N-terminal GST; chain copies: 3; dsDNA, one strand shown
# Summary of the method: as §1
# SPIC = biological target: T2, SPIC (Homo sapiens, UniProt Q8N5J4 1-248); settings: protein: recombinant; tags: N-terminal GST; dsDNA, one strand shown
# T2 sequence: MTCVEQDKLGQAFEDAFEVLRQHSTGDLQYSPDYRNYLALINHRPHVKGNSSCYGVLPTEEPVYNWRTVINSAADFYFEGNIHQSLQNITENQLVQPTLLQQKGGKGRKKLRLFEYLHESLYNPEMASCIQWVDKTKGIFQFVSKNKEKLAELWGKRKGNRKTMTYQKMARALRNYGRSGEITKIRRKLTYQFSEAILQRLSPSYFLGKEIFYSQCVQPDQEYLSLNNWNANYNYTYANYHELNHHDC
# Summary of the method: as §1
# ELF4 = ELF4 (Homo sapiens, UniProt Q99607 1-663); settings: protein: recombinant; tags: N-terminal GST; dsDNA, one strand shown
# Summary of the method: as §1
# ELK4 = biological target: T3, ELK4 (Homo sapiens, UniProt P28324-2 1-405); settings: protein: recombinant; tags: N-terminal GST; dsDNA, one strand shown
# T3 sequence: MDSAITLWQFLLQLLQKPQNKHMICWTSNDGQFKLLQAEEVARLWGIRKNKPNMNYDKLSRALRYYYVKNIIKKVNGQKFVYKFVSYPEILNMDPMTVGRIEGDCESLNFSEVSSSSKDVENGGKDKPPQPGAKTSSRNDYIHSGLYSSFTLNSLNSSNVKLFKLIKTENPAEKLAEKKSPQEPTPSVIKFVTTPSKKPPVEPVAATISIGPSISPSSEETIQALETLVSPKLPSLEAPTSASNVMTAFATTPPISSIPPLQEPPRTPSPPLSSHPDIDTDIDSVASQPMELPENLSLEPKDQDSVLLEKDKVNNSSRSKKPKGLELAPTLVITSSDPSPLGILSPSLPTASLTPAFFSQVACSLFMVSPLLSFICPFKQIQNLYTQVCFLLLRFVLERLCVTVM
# Summary of the method: as §1
# ETV2 = biological target: T4, ETV2 (Homo sapiens, UniProt O00321 1-342); settings: protein: recombinant; tags: N-terminal GST; dsDNA, one strand shown
# T4 sequence: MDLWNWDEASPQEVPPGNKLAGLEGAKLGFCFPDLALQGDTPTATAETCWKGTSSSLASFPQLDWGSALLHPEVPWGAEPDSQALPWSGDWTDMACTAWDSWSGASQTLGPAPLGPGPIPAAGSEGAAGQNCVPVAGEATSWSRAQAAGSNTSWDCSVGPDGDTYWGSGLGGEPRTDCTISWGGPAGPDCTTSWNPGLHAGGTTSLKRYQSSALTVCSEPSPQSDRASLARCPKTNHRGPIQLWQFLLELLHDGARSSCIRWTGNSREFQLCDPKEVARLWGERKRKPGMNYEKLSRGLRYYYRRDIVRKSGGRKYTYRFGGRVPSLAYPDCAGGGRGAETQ
# Summary of the method: as §1
# ELF3 = biological target: T5, ELF3 (Homo sapiens, UniProt P78545 1-371); settings: protein: recombinant; tags: N-terminal GST; dsDNA, one strand shown
# T5 sequence: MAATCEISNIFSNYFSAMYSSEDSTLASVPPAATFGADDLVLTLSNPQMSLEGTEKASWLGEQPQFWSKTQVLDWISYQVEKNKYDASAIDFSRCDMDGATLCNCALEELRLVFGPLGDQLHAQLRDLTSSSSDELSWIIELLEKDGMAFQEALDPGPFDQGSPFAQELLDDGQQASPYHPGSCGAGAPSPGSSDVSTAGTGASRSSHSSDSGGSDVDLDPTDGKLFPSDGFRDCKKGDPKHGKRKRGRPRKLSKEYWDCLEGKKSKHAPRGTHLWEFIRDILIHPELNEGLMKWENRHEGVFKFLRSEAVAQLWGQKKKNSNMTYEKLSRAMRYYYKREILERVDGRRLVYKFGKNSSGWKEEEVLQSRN
# Summary of the method: as §1
# CRX = CRX (Homo sapiens, UniProt O43186 1-299); settings: protein: recombinant; tags: N-terminal GST; dsDNA, one strand shown
# Summary of the method: as §1
# ETV1 = ETV1 (Homo sapiens, UniProt P50549 1-477); settings: protein: recombinant; tags: N-terminal GST; dsDNA, one strand shown
# Summary of the method: as §1
# ERF = biological target: T6, ERF (Homo sapiens, UniProt P50548 1-548); settings: protein: recombinant; tags: N-terminal GST; dsDNA, one strand shown
# T6 sequence: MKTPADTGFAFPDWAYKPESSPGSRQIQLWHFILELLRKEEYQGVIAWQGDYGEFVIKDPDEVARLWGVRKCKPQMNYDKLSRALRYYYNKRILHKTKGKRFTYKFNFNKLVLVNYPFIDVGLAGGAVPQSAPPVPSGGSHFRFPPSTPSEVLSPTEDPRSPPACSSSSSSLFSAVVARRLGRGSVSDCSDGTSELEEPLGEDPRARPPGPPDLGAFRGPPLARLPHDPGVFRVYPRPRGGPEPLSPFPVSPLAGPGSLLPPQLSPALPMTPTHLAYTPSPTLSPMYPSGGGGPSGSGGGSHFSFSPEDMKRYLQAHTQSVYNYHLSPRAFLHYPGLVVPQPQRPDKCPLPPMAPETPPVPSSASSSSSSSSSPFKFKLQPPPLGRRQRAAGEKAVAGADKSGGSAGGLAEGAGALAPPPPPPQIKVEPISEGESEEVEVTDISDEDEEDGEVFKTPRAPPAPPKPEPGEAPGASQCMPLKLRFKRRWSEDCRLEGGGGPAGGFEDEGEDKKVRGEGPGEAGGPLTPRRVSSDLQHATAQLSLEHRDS
# Summary of the method: as §1
# ETV3L = biological target: T7, ETV3L (Homo sapiens, UniProt Q6ZN32 1-361); settings: protein: recombinant; tags: N-terminal GST; dsDNA, one strand shown
# T7 sequence: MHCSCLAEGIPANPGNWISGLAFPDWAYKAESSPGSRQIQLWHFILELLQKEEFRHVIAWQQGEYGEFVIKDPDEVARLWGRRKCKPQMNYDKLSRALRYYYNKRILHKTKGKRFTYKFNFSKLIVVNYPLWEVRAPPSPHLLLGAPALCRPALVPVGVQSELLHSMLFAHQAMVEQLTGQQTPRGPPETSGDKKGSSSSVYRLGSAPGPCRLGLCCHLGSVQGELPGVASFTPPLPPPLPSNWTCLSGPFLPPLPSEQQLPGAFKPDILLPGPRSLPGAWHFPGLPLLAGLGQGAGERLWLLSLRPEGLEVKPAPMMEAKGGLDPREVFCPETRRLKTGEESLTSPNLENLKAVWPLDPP
# Summary of the method: as §1
# ETS2 = biological target: T8, ETS2 (Homo sapiens, UniProt P15036 1-469); settings: protein: recombinant; tags: N-terminal GST; dsDNA, one strand shown
# T8 sequence: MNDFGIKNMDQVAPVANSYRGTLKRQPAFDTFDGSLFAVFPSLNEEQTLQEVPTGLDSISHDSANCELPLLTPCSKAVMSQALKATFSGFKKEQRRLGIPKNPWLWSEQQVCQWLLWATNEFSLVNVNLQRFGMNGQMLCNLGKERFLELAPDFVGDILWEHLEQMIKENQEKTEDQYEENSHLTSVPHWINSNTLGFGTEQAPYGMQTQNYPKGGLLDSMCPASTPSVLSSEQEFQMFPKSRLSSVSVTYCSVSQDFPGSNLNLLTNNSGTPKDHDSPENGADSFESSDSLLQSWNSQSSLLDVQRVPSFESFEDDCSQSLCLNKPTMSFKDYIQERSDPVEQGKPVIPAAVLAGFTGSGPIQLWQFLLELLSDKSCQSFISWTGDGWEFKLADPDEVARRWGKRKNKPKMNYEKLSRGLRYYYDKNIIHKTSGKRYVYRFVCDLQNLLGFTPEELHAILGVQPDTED
# Summary of the method: as §1
# SPDEF = biological target: T9, SPDEF (Homo sapiens, UniProt O95238 1-335); settings: protein: recombinant; tags: N-terminal GST; dsDNA, one strand shown
# T9 sequence: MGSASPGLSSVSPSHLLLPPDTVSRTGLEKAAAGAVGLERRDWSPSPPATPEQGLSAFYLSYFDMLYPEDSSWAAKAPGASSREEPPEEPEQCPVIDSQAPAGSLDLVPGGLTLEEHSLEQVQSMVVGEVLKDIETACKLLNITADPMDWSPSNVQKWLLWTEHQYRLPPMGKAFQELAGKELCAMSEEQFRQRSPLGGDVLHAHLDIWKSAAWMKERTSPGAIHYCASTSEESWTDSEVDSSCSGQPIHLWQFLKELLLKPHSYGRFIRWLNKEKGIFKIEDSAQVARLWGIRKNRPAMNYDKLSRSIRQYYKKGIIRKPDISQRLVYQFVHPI
# Summary of the method: as §1
# ETV7 = biological target: T10, ETV7 (Homo sapiens, UniProt Q9Y603 1-341); settings: protein: recombinant; tags: N-terminal GST; dsDNA, one strand shown
# T10 sequence: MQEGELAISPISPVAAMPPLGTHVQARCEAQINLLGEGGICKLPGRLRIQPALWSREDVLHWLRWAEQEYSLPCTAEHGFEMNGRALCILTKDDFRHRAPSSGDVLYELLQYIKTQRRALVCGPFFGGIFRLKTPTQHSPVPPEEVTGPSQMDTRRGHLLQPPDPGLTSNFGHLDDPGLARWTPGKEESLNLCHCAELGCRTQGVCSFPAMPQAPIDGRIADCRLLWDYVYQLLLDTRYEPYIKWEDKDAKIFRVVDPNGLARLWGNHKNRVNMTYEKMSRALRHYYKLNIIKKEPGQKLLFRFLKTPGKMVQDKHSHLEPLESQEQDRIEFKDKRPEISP
# Summary of the method: as §1
# ELF5 = biological target: T11, ELF5 (Homo sapiens, UniProt Q9UKW6-2 1-255); settings: protein: recombinant; tags: N-terminal GST; dsDNA, one strand shown
# T11 sequence: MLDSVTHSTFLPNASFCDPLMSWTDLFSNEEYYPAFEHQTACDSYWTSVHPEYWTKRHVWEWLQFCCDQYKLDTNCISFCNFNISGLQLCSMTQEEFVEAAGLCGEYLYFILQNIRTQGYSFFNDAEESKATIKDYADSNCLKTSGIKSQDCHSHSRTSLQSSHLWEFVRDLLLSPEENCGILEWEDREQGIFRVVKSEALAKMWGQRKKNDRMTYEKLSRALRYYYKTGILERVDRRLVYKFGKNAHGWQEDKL
# Summary of the method: as §1
# ETV3 = biological target: T12, ETV3 (Homo sapiens, UniProt P41162-2 1-143); settings: protein: recombinant; tags: N-terminal GST; dsDNA, one strand shown
# T12 sequence: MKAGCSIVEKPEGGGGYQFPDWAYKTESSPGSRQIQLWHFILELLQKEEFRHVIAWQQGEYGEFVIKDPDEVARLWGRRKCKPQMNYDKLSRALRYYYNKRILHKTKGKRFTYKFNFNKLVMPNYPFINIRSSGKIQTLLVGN
# Summary of the method: as §1
# ETV6 = ETV6 (Homo sapiens, UniProt P41212 1-452); settings: protein: recombinant; tags: N-terminal GST; dsDNA, one strand shown
# Summary of the method: as §1
# ELF4, sequence (Q99607 whole entry): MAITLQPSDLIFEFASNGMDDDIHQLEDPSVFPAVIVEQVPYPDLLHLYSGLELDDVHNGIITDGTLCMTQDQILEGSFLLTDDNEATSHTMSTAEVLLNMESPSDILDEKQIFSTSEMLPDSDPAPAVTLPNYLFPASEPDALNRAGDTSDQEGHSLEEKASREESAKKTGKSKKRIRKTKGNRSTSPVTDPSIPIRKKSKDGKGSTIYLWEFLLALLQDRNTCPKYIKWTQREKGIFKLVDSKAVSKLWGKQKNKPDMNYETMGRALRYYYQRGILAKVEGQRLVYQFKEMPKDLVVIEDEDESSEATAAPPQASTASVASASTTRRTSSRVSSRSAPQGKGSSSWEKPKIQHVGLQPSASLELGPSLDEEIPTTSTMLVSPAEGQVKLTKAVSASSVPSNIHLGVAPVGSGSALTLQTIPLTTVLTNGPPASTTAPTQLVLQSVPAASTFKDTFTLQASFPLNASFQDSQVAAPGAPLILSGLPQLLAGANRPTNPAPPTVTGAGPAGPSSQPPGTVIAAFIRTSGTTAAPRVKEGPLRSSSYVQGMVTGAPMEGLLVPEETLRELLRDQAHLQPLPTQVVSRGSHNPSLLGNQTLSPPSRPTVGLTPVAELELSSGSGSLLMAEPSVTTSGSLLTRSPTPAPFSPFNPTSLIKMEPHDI
# ETV5, sequence (P41161 whole entry): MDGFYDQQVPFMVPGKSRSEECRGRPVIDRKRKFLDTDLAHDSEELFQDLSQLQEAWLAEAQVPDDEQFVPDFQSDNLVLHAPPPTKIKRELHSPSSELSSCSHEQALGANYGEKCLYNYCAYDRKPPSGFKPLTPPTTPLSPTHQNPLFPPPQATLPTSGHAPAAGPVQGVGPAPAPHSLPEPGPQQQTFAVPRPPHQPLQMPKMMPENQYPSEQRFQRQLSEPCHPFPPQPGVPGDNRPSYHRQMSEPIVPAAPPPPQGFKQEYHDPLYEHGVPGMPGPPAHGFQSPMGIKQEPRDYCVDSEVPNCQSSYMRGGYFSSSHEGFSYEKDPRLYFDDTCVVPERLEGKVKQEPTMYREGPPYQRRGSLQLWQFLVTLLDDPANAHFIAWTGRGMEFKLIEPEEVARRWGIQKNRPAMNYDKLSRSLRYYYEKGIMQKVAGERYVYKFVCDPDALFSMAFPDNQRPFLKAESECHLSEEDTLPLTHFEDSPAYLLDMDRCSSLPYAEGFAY
# ETV6, sequence (P41212 whole entry): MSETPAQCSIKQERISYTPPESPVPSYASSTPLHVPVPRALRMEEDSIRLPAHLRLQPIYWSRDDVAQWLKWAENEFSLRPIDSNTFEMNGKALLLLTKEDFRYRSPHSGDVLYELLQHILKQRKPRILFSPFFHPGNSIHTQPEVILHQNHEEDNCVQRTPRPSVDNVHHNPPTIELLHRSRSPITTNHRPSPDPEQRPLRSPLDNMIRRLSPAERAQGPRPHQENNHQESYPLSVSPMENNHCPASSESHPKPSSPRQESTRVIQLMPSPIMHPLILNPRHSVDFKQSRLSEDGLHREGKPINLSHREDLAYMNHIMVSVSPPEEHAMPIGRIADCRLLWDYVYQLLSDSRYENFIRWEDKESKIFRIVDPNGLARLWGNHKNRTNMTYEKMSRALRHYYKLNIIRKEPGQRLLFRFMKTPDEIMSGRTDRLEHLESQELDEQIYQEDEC
# CRX, sequence (O43186 whole entry): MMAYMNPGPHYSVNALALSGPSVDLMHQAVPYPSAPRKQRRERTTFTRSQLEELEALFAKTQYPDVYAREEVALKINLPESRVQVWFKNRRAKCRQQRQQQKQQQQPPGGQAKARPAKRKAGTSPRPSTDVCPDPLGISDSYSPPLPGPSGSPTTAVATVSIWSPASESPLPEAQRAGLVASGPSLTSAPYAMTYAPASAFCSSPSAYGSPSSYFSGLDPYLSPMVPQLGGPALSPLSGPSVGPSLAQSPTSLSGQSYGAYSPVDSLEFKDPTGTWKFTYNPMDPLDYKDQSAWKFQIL
# HSF1, sequence (Q00613 whole entry): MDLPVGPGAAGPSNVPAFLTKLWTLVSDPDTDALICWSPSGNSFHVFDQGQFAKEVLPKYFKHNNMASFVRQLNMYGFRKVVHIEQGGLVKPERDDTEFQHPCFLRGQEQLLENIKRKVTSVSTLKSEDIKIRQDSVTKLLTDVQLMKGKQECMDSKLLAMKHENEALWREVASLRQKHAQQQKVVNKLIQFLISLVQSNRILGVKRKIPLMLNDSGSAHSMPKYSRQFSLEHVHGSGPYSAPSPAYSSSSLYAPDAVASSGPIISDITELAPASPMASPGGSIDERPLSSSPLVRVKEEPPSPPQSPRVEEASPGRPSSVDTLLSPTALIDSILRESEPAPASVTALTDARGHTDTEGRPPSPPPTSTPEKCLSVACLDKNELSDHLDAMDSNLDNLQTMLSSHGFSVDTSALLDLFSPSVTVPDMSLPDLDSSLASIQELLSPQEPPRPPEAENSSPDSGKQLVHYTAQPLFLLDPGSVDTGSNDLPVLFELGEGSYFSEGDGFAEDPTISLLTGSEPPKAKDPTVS
# ETV1, sequence (P50549 whole entry): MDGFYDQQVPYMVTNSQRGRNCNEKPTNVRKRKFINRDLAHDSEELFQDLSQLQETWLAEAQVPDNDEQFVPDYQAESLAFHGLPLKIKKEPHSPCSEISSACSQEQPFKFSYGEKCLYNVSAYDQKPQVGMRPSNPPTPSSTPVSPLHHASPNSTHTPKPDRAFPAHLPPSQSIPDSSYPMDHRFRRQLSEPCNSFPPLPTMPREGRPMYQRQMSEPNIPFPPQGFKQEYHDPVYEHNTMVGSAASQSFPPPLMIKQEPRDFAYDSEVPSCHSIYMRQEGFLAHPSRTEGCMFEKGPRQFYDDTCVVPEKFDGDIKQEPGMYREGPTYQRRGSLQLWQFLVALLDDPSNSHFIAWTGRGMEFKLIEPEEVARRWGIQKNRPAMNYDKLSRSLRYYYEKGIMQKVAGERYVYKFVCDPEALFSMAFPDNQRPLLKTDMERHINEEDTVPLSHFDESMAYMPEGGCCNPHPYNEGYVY
sequence,measurement,setting,value
ATATCC,binding signal,FEV,"5.87 fold enrichment (6-mer frequency, TF over GST control)"
same,binding signal,ETV5,"2.97 fold enrichment (6-mer frequency, TF over GST control)"
same,binding signal,HSF1,"1.31 fold enrichment (6-mer frequency, TF over GST control)"
same,binding signal,SPIC,"2.59 fold enrichment (6-mer frequency, TF over GST control)"
same,binding signal,ELF4,"2.27 fold enrichment (6-mer frequency, TF over GST control)"
same,binding signal,ELK4,"2.39 fold enrichment (6-mer frequency, TF over GST control)"
same,binding signal,ETV2,"2.7 fold enrichment (6-mer frequency, TF over GST control)"
same,binding signal,ELF3,"2.77 fold enrichment (6-mer frequency, TF over GST control)"
same,binding signal,CRX,"1.58 fold enrichment (6-mer frequency, TF over GST control)"
same,binding signal,ETV1,"2.72 fold enrichment (6-mer frequency, TF over GST control)"
same,binding signal,ERF,"2.67 fold enrichment (6-mer frequency, TF over GST control)"
same,binding signal,ETV3L,"2.57 fold enrichment (6-mer frequency, TF over GST control)"
same,binding signal,ETS2,"2.76 fold enrichment (6-mer frequency, TF over GST control)"
same,binding signal,SPDEF,"4.48 fold enrichment (6-mer frequency, TF over GST control)"
same,binding signal,ETV7,"2.25 fold enrichment (6-mer frequency, TF over GST control)"
same,binding signal,ELF5,"3.58 fold enrichment (6-mer frequency, TF over GST control)"
same,binding signal,ETV3,"2.89 fold enrichment (6-mer frequency, TF over GST control)"
same,binding signal,ETV6,"2.64 fold enrichment (6-mer frequency, TF over GST control)"
